# Experimental data reported in the supplement of paper PMC7156485.
# “And” between values parts separate entries of the source, which are not always exact repeats. Equal entries are not always repeated.
# Experiments:
# Conditions in all cases: concentration: 10 µM; 24 h
# [1] = test system: HCC1569; test: cell number relative to DMSO (% of DMSO); higher = more cells (less growth inhibition / toxicity)
# How it was run: (§1)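 H1.0 nuclear intensity or cell number is stated as percent of the plate control, based on the median of replicates, and HCC1569 values were smoothed for positional effects. These came from HCC1569 and TDF cells treated with compounds at 10 µM for 24 h at 37 °C in triplicate, then fixed in 3.7% formaldehyde and stained with a rabbit anti-H1.0 antibody, an AlexaFluor 647 secondary and DAPI.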
# [2] = test system: TDF; test: as above
# How it was run: as §1
# [3] = test system: TDF; test: H1.0 immunofluorescence intensity relative to DMSO (% of DMSO); higher = stronger H1.0 induction, active = 120 or more
# How it was run: as §1
# [4] = test system: HCC1569; test: H1.0 immunofluorescence intensity relative to DMSO (% of DMSO); higher = stronger H1.0 induction, active = 140 or more
# How it was run: as §1
# 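Wherever H1.0 immunofluorescence intensity relative to DMSO is given: TDF is a line of transformed human dermal fibroblasts of mesenchymal origin.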
# 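Wherever cell number relative to DMSO is given: TDF denotes transformed human dermal fibroblasts of mesenchymal origin.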
SMILES,cell number [1],cell number [2],H1.0 immunofluorescence intensity [3],H1.0 immunofluorescence intensity [4]
C#CC1(O)CCC2C3CCC4=CC(=O)CCC4C3CCC21C (stereo not drawn) [Norethindrone],96.5,91,99.5 (inactive),109 (inactive)
CCCCCC=CCC=CCC=CCC=CCCCC(=O)C(F)(F)F,104,96.7,95.3 (inactive),95.1 (inactive)
Fc1ccc(Cl)cc1-c1nc(Nc2ccncc2)c2nccnc2n1,98.4,91.6,98.2 (inactive),113 (inactive)
Nc1ccc(N2C(=O)c3ccccc3C2=O)c(Cl)c1 [N-(4-Amino-2-chlorophenyl)phthalimide],103,107,94.3 (inactive),100 (inactive)
Cl.O=S(=O)(c1cccc2c(Cl)cccc12)N1CCCNCC1,99 and 96.6,104,103 (inactive) and 93.2 (inactive),105 (inactive) and 97.4 (inactive)
CCCCCCCC/C=C\CCCCCCCC(=O)NCC(=O)O [[(9Z)-9-octadecenoylamino]acetic acid],99.2,100,96.9 (inactive),100 (inactive)
NC/C=C/C(=O)O [(E)-4-amino-2-butenoic acid],97.2,105,93.2 (inactive),99.6 (inactive)
Cl.O=c1cc(N2CCOCC2)oc2c(-c3ccccc3)cccc12,87.7,91.7,86.9 (inactive),141 (active)
CN(c1ccccc1CNc1nc(Nc2ccc3c(c2)CC(=O)N3)ncc1C(F)(F)F)S(C)(=O)=O,54.4,22.4,113 (inactive),126 (inactive)
Cc1cccc(-c2nn(C(=S)Nc3ccccc3)cc2-c2ccnc3ccccc23)n1,98.7,97.7,82.2 (inactive),134 (inactive)
CCCNCC(O)COc1ccccc1C(=O)CCc1ccccc1.Cl (stereo not drawn) [Propafenone hydrochloride],95.4,103,99.2 (inactive),102 (inactive)
CCCCCN(CCCCC)C(=O)C(CCC(=O)[O-])NC(=O)c1ccc(Cl)c(Cl)c1.[Na+] (stereo not drawn) [Lorglumide sodium],103,107,100 (inactive),89.8 (inactive)
"CN(C)C(=S)NN=C(c1ccccn1)c1ccccn1 [(Z)-di(2-pyridinyl)methanone N,N-dimethylthiosemicarbazone]",75.1,52.4,107 (inactive),106 (inactive)
CCCCCCCCCCCCC(=O)N1CCCCC1CNC(=O)C(N)CCCCN.Cl.Cl (stereo not drawn),101,109,104 (inactive),100 (inactive)
"Nc1cccc(-c2cc3c(Oc4cccc(O)c4)ncnc3[nH]2)c1 [GSK3b Inhibitor XII, TWS119]",60.2,55,112 (inactive),214 (active)
COc1cccc(OC)c1OCCNCC1COc2ccccc2O1.Cl (stereo not drawn) [WB-4101 hydrochloride],102,101,93.7 (inactive),93.3 (inactive)
CC(C)CC(NC(=O)C(Cc1c[nH]c2ccccc12)NC(=O)C(Cc1ccc(O)cc1)NC(=O)C(CO)NC(=O)C(Cc1c[nH]c2ccccc12)NC(=O)C(Cc1cnc[nH]1)NC(=O)C1CCC(=O)N1)C(=O)NC(CCCN=C(N)N)C(=O)N1CCCC1C(=O)NCC(N)=O (stereo not drawn) [Triptorelin],107,89.6,97.7 (inactive),103 (inactive)
CC(=O)OCC1(O)CC23CCC4c5ccoc5C=CC4(C)C2CCC1C3 (stereo not drawn) [Kahweol Acetate],103,95.3,105 (inactive),98.9 (inactive)
Cc1cc(C)c(C=C2C(=O)Nc3ccccc32)[nH]1,102,108 and 105,94.2 (inactive) and 92.7 (inactive),115 (inactive) and 103 (inactive)
CCCc1c(OCCCCc2nn[nH]n2)ccc(C(C)=O)c1O,104,101 and 110,97.5 (inactive) and 94.5 (inactive),105 (inactive)
CC(N)(Cc1ccc(O)c(O)c1)C(=O)O (stereo not drawn) [Methyldopa],107,100,102 (inactive),94 (inactive)
"O=C1NC(=O)C(c2ccccc2)(c2ccccc2)N1 [5,5-Diphenylhydantoin]",99.8,108,89.2 (inactive),100 (inactive)
